# Assay results taken from PubChem BioAssay (NCI).
# The panel holds about 83,000 compounds, 20% with a hit somewhere; the sample as a whole holds those more often.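 96-well plates, one dose, 48 hours. Percent growth reported; active if below 10.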 Calls of active or inactive are those of the source.
# Test system: HL-60(TB) leukemia
# Experiment: NCI-60 one-dose screen, 48 h (100 = growth as untreated, 0 = no growth, -100 = all killed)
# Conditions: 10 µM unless noted
row,Compound,growth
1,O=C(/C=C/c1ccc(-c2ccccc2)cc1)c1nc2ccccc2n1Cc1ccc(F)cc1,21.1% (inactive)
2,CO[C@H]1CSS[C@@H]1Cn1nc(-c2ccc(Oc3ccccc3)cc2)c2c(N)ncnc21,8.96% (active)
3,CN1CCN(Cc2ccc(C(=O)Nc3cccc(Nc4ccc5cc(O)ccc5n4)c3)cc2C(F)(F)F)CC1,-70.2% (active)
4,O=C(c1ccc(Cl)cc1)c1ccc(OCCCN2CCN(c3ccncc3)CC2)cc1,-3.36% (active)
5,O=C(c1ccc(O)cc1)C1[C@H](c2ccc(Br)cc2)[C@@H](c2ccccc2)NC12C(=O)Nc1ccccc12 (stereo not given in full),50.5% (inactive)
6,C=Cn1cc(C(=O)O)c(=O)c2cc(F)c(N3CCN(c4nccc(-c5nccs5)n4)CC3)cc21,-24.7% (active)
7,CCCCCCCOc1ccc(S(=O)(=O)Nc2ccc(C)c(F)c2C(=O)O)cc1,89.8% (inactive)
8,CC1=C(C(=O)Nc2ccccc2)C(c2cccc3ccccc23)n2c(nc3ccccc32)N1 (stereo not given),95% (inactive)
9,N#Cc1c(NC(=O)c2cccc(C(F)(F)F)c2)sc2c1CCC(O)=C2,30% (inactive)
10,Cc1ccc(C(=O)Nc2cc(-n3cnc(F)c3)cc(C(F)(F)F)c2)cc1C#Cc1cnc2cccnn12,23.5% (inactive)
11,O=C(C1=CNC(=S)NC1c1ccc(O)cc1)c1cc2ccccc2oc1=O (stereo not given),79.5% (inactive)
12,N#CC1=C(c2cccs2)Nc2c(c(-c3ccccc3)nn2-c2ccccc2)C12C(=O)Nc1ccccc12 (stereo not given),0.7% (active)
13,COc1cccc(/C=C/c2nc3ccccc3c(=O)n2CC(=O)Nc2ccccc2)c1,97.7% (inactive)
14,Cc1ccccc1Nc1nnc(-c2c[nH]c3ccccc23)o1,-23.7% (active)
15,CN(C)CCn1c2ccccc2c2nc3cc4ccccc4cc3nc21,-51.2% (active)
16,COc1cc2c(c(OC)c1OC)C(=O)CC(c1cccc(NC(=O)c3cc(N)ccc3Cl)c1)O2 (stereo not given),52.2% (inactive)
17,COc1cc(/C=C/C(=O)c2ccc(C)cc2)ccc1Oc1nc(Nc2ccc(F)cc2)nc(N(C)C)n1,41.7% (inactive)
18,NS(=O)(=O)c1ccc(NC(=O)CSc2ccc(-c3ccccc3)nn2)c(Br)c1,99.2% (inactive)

row,Compound,growth
1,CCOC(=O)CNC(=O)CN(Cc1ccccc1)C(=O)[C@@]1(C)CCC[C@]2(C)[C@H]3C[C@H]4C(C(C)C)=C[C@]3(CC[C@H]21)[C@@H]1C(=O)OC(=O)[C@@H]14,9.46% (active)
2,CN(C)c1ccnc(NCCCSC(c2ccccc2)(c2ccccc2)c2ccccc2)c1,-59% (active)
3,COc1ccccc1[C@H]1C(C(=O)c2ccc(O)cc2)C2(N[C@@H]1c1ccccc1)C(=O)Nc1ccc(Br)cc12 (stereo not given in full),10.5% (inactive)
4,CCCCSc1nc(Nc2ccc(S(N)(=O)=O)cc2)c(C#N)c(-c2ccc(Cl)cc2)n1,62.9% (inactive)
5,Cc1cccc2cc(-c3cc(-c4ccccc4)nc(=S)[nH]3)c(Cl)nc12,58.9% (inactive)
6,COc1ccc(-c2ccc(SCC(=O)Nc3ccc(S(N)(=O)=O)cc3Br)nn2)cc1,94.9% (inactive)
7,Cc1ccc(-c2cc(C(=O)N=Nc3c(O)[nH]c4ccc(F)cc34)c3ccccc3n2)cc1,88.4% (inactive)
8,COc1cc(-c2cc(-c3cccc(OCC(=O)O)c3)[nH]c(=O)c2C#N)cc(OC)c1OC,80.6% (inactive)
9,COc1ccc(/C=C/c2nc3ccccc3n3c(-c4ccc(Cl)cc4)nnc23)cc1,71.8% (inactive)
10,Cn1cc(-c2nnc(N)nc2-c2c[nH]c3ccc(F)cc23)c2cccnc21,10.2% (inactive)
11,Cc1ccc(CNC(=O)Cc2ccc3c(c2)CN(C2CCC(=O)NC2=O)C3=O)cc1 (stereo not given),-23.1% (active)
12,Cc1ccc(-c2ccc(SCC(=O)Nc3ccc(Cl)c(C(F)(F)F)c3)nn2)cc1,-22.3% (active)
13,O=C(N/N=C/c1ccc(Cl)o1)c1[nH]c2ccc(Br)cc2c1-c1ccccc1,-42.4% (active)
14,N#Cc1c(-c2ccccc2Cl)cc(-c2c[nH]c3ccccc23)[nH]c1=O,68.4% (inactive)
15,CCCn1cc(-c2nc(Nc3ccc(C(=O)NCCCCNc4cccc5c4C(=O)N(C4CCC(=O)NC4=O)C5=O)cc3)nc3[nH]ccc23)cn1 (stereo not given),-36.9% (active)
16,O=C(c1ccc(Cl)cc1)C1[C@H](c2ccc(Br)cc2)[C@@H](c2ccccc2)NC12C(=O)Nc1ccc(Cl)cc12 (stereo not given in full),-45.2% (active)
17,COC1=C[C@@]23CCC(=O)N2CCc2cc4c(cc2[C@H]3[C@H]1OC(=O)C(C)(C)O)OCO4,87% (inactive)
